A short description of assay [1]: viability loss in pontine glioma line – cell-based, SU-DIPG-XXV, MIPE5.0, CellTiter-Glo, qHTS, dose response (AID 1347065; cut-off not given, nearly all actives have AC50 up to about 26 µM;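 further: cells exposed to compound for 48 hours before ATP readout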). The settings on record: CellTiter-Glo ATP luminescence.
Assay [2] in a line: growth inhibition of DIPG cells – cell-based, MIPE4.0 library, CellTiter-Glo luminescence, qHTS (AID 1347066; cut-off not given, nearly all actives have AC50 up to about 30 µM;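 further: cells exposed to compound for 48 hours before readout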). The settings on record: SU-DIPG-VI viability, CellTiter-Glo ATP luminescence.
A short description of assay [3]: JHH-DIPG-1 glioma cell viability, MIPE5.0 library, CellTiter-Glo luminescence, qHTS (AID 1347067; cut-off not given, nearly all actives have AC50 up to about 26 µM;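 further: cells exposed to compound for 48 hours before readout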). The note with it: JHH-DIPG-1 glioma viability, CellTiter-Glo ATP luminescence.
Assay [4] in a line: growth inhibition of DIPG cells – cell-based, MIPE5.0 library, qHTS (AID 1347068; cut-off not given, nearly all actives have IC50 up to about 30 µM). The note with it: SU-DIPG-XXV viability. (qHTS replaces the single test concentration by a dilution series.)
Assay [5] in a line: blockers of cellular phospholipid synthesis – cell-based, LOPAC library, screen 4, primary screen (AID 1347384; call rule not given here). The note with it: animal cells, phospholipid biosynthesis inhibition screen; at 10 µM.
Assay [6] can be described thus: MELAS cybrid and Rieske KO viability enhancers – cell-based, MELAS cybrids, Rieske KO mouse fibroblasts, CellTiter-Glo, primary screen (AID 1508586).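 Further: z relative to plate mean and SD of compound and empty wells.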 The settings on record: low glucose.
Assay [7] can be described thus: viability loss with induced miR-34 in A549 – imaging, A549 dox-inducible miR-34, nuclei and caspase counts, primary screen (AID 1347080;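 active means compounds whose cell count with miR-34 switched on is under 0.7 times the count with it off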). The note with it: A549 miR-34 inducible, Hoechst nuclei count, 48 h.
[8] abbreviates: MELAS cybrid survival, CellTiter-Glo 48 h, stronger effect = higher value.
[9] abbreviates: Rieske KO mouse fibroblast survival, CellTiter-Glo 72 h.
Setting [10] is: stronger effect = lower value, cell number ratio, induced over uninduced.
Where [11] appears, read: measured here: relative caspase fold change +Dox/-Dox.
Setting [12] is: measured here: total cells with miR-34 induction, stronger effect = lower value.
Where [13] appears, read: measured here: total cells without miR-34 induction.

We go through 10 molecules from PubChem BioAssay.

Several values for one entry are separate records, joined by “and”; a condition that tells them apart may be missing. Equal values may be shown once. Results filed as inconclusive are left out. Activity calls are given as the source filed them.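 How the source made its calls, unless noted: active means mean z-score across replicates of 1.96 or higher in either the MELAS or the Rieske mutant cell line; inactive means the rest.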

Take `NC(=O)c1ncn([C@@H]2O[C@H](CO)[C@@H](O)[C@H]2O)n1`: the result in assay [1], in assay [2], in assay [3], in assay [4] and in assay [5] was inactive. Further, the z-score in assay [6] (setting [8]) is -1.67 (inactive) and -1.08 (inactive); in assay [6] (setting [9]), -1.02 and -1.08.
Turning to `COc1ccc(CCN(C)CCCC(C#N)(c2ccc(OC)c(OC)c2)C(C)C)cc1OC` (stereo not drawn), the call in assay [1], in assay [2], in assay [3], in assay [4] and in assay [5] was inactive. Further, the z-score is -1.23 (inactive) and 0.18 (inactive) and -0.391 (inactive) in assay [6] (setting [8]); -2.03 and 0.282 and -0.248 in assay [6] (setting [9]).
Take `Nc1nc2c(ncn2COC(CO)CO)c(=O)[nH]1`: the call in assay [1], in assay [2], in assay [3], in assay [4] and in assay [5] was inactive.
As for `Nc1nnc(-c2cccc(Cl)c2Cl)c(N)n1`, the result in assay [1], in assay [2], in assay [3], in assay [4] and in assay [5] was inactive. Further, the z-score in assay [6] (setting [8]) is 1.04 (inactive) and -0.0755 (inactive) and -0.75 (inactive); in assay [6] (setting [9]) it was -2.18 and 0.0455 and -0.484.
As to `CCCc1cc(C(N)=S)ccn1`, the molecule was called inactive in assay [1], in assay [2], in assay [3] and in assay [4]. The fold change in assay [7] (setting [10]) is 0.877 (inactive) and 0.879 (inactive); in assay [7] (setting [11]), 0.726 and 1.06. Further, the cell count in assay [7] (setting [12]) is 7890 and 9370; in assay [7] (setting [13]) it was 8990 and 10700. The z-score in assay [6] (setting [8]) was -0.334 (inactive) and 1.02 (inactive) and 0.566 (inactive); in assay [6] (setting [9]) it was -0.0512 and 0.419 and 0.177.
Regarding `CN1CCC(=C2c3ccccc3CC(=O)c3sccc32)CC1`, the molecule was called inactive in assay [1], in assay [2], in assay [3], in assay [4] and in assay [5]. Also, the z-score in assay [6] (setting [8]) was -0.303 (inactive) and -0.251 (inactive) and -0.573 (inactive); in assay [6] (setting [9]), -0.862 and -0.369 and 0.333.
`CCC1=C(C)CN(C(=O)NCCc2ccc(S(=O)(=O)NC(=O)NC3CCC(C)CC3)cc2)C1=O` (stereo not drawn): the molecule was called inactive in assay [1], in assay [2], in assay [3] and in assay [4]. For the same molecule, the z-score is -0.439 (inactive) and 0.644 (inactive) and 0.245 in assay [6] (setting [8]); 0.486 and 0.124 and 2.28 in assay [6] (setting [9]).
For the molecule `NC[C@H](O)c1ccc(O)c(O)c1`, the result in assay [1], in assay [2], in assay [3], in assay [4] and in assay [5] was inactive. For the same molecule, the z-score in assay [6] (setting [8]) is -0.303 (inactive) and 0.0574 (inactive) and -0.946 (inactive); in assay [6] (setting [9]), -0.266 and 0.00809 and -1.27.
Take `CC(=O)O[C@H]1C[C@@H]2CC[C@@H]3[C@H](CC[C@@]4(C)[C@H]3C[C@H]([N+]3(C)CCCCC3)[C@@H]4OC(C)=O)[C@@]2(C)C[C@@H]1N1CCCCC1`: the molecule was classed as inactive in assay [1], in assay [2], in assay [3] and in assay [4]. Also, the fold change in assay [7] (setting [10]) was 0.831 (inactive); in assay [7] (setting [11]) it was 1.81. In addition, the cell count in assay [7] (setting [12]) worked out at 8710; in assay [7] (setting [13]), 10500. The z-score in assay [6] (setting [8]) was 0.144 (inactive) and 0.341 (inactive); in assay [6] (setting [9]) it was -0.264 and -0.536.
As for `CC[N+](CC)(CC)CCOc1cccc(OCC[N+](CC)(CC)CC)c1OCC[N+](CC)(CC)CC`, the molecule was called inactive in assay [1], in assay [2], in assay [3], in assay [4] and in assay [5]. Also, the z-score in assay [6] (setting [8]) was -0.318 (inactive) and -0.405 (inactive) and -0.918 (inactive); in assay [6] (setting [9]) it was 0.619 and -0.334 and -0.59.
